Assay results as given in the supplement of paper PMC3545927.
The list shows a part of the results. No count for the full screen is at hand.

Target: furin, P09958
Test: furin cleavage Z-score vs untreated control; higher = more cleavage, active = 3.5 or more, inactive = 1 or less, 8 variable residues between constant flanks
Procedure, shortened: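 Furin cleavage was scored on 8-mer peptides joined to a cDNA oligonucleotide and bound to magnetic beads at the N-terminus. Digestion with purified furin (1:10 enzyme:substrate, 0.01 ml, 50 mM HEPES pH 7.5, CaCl2, NaCl) lasted 7.5, 15 or 30 min. Freed DNA was tagged with adapters by PCR, sequenced and counted; the cleavage Z-score is the lowess-adjusted log count versus furin-free reactions, scaled by median absolute deviation.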

Sequence of furin, P09958 (P09958 whole entry): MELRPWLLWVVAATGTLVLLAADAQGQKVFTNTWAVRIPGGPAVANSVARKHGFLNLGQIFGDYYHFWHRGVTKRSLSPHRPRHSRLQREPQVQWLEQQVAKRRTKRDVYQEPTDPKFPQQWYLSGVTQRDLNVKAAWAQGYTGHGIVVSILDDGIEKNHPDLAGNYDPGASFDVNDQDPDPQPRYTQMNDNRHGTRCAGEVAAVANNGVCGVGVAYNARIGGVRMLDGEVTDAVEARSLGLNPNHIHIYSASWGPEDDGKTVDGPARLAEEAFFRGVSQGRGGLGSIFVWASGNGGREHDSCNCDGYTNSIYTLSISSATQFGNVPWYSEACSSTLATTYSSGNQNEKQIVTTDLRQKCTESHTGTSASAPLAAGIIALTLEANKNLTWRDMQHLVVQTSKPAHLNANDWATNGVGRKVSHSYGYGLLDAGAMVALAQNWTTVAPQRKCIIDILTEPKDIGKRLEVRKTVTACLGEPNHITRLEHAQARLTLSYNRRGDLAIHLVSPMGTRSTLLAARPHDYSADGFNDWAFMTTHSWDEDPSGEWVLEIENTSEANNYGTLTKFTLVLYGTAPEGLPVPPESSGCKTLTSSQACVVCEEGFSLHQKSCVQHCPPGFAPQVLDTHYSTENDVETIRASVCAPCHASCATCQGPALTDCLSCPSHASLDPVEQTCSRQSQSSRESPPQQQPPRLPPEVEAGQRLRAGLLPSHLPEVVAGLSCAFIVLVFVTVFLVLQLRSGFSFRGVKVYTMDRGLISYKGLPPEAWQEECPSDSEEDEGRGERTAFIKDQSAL

Sequence	furin cleavage Z-score (7.5 min)	furin cleavage Z-score (15 min)	furin cleavage Z-score (30 min)
CANGSWHLNSAGNASASA [HC369]	-0.0133 (inactive)	2.38	0.739 (inactive)
CAHREVPCHRAGNASASA [HC2435]	-0.316 (inactive)	1.36	2.65
CAVTKLPLAVAGNASASA [HC1460]	-0.671 (inactive)	-0.455 (inactive)	0.174 (inactive)
CARTPCSGSWAGNASASA [HC1833]	-0.828 (inactive)	-0.942 (inactive)	-0.629 (inactive)
CAKYSRSYRYAGNASASA [FS-937]	-0.221 (inactive)	-0.443 (inactive)	0.667 (inactive)
CANKFRTKRYAGNASASA [FS-695]	9.46 (active)	8.84 (active)	7.04 (active)
CASGGPLLCPAGNASASA [HC743]	0.483 (inactive)	-0.364 (inactive)	-1.12 (inactive)
CASGGRTKRYAGNASASA [FS-191]	8.8 (active)	10.7 (active)	9.18 (active)
CADQERKARYAGNASASA [FS-758]	-0.446 (inactive)	0.477 (inactive)	0.913 (inactive)
CARVTAILSSAGNASASA [HC1132]	1.14	0.277 (inactive)	-0.773 (inactive)
CARAARHVVAAGNASASA [FS-1988]	0.916 (inactive)	2.53	4.88 (active)
CARRSRSSYTAGNASASA [FS-3070]	-0.67 (inactive)	0.865 (inactive)	2.05
CADFEVVTSTAGNASASA [HC2287]	0.0621 (inactive)	-1.1 (inactive)	-1.43 (inactive)
CARRSRKVGSAGNASASA [FS-2455]	-0.487 (inactive)	0.947 (inactive)	0.792 (inactive)
CARRVRIVSRAGNASASA [FS-1923]	-0.897 (inactive)	0.174 (inactive)	1.35
CARRSRSPRTAGNASASA [FS-3069]	8.32 (active)	10.6 (active)	7.67 (active)
CARGPRAVSTAGNASASA [FS-2334]	0.54 (inactive)	0.906 (inactive)	1.4
CARAARSRGAAGNASASA [FS-2324]	-0.759 (inactive)	-0.113 (inactive)	-0.259 (inactive)
CARRSRDVSCAGNASASA [FS-2519]	4.17 (active)	5.01 (active)	5.69 (active)
CARCPRQVSTAGNASASA [FS-3216]	4.16 (active)	3.66 (active)	6.67 (active)
CASRSRSPRPAGNASASA [FS-1283]	-0.34 (inactive)	0.132 (inactive)	-0.275 (inactive)
CARAARGTIGAGNASASA [FS-2879]	-0.0204 (inactive)	-0.846 (inactive)	0.286 (inactive)

Sequence	furin cleavage Z-score (7.5 min)	furin cleavage Z-score (15 min)	furin cleavage Z-score (30 min)
CAEVPCHTPSAGNASASA [HC2378]	0.816 (inactive)	0.745 (inactive)	1.13
CAAGYSGGDIAGNASASA [HC1647]	-1.51 (inactive)	-1.76 (inactive)	-1.36 (inactive)
CARAARVPRTAGNASASA [FS-1476]	7.67 (active)	5.53 (active)	4.3 (active)
CARRSRNVSTAGNASASA [FS-2083]	1.86	4.41 (active)	5.4 (active)
CARAARRAAGAGNASASA [FS-1678]	-0.697 (inactive)	-0.053 (inactive)	-1.33 (inactive)
CARRFRVVSGAGNASASA [FS-1774]	0.247 (inactive)	-0.792 (inactive)	-0.178 (inactive)
CARRSRSSSRAGNASASA [FS-2600]	0.0891 (inactive)	0.74 (inactive)	0.299 (inactive)
CARAARFAKTAGNASASA [FS-1885]	-1.44 (inactive)	0.407 (inactive)	0.00762 (inactive)
CARGSLLSPRAGNASASA [HC735]	0.168 (inactive)	-0.587 (inactive)	-0.591 (inactive)
CARNKRTCSAAGNASASA [FS-2160]	2.24	3.57 (active)	2.82
CARNKRTCSEAGNASASA [FS-2161]	4.64 (active)	4.66 (active)	4.26 (active)
CAGSATLCSAAGNASASA [HC294]	-0.289 (inactive)	-0.124 (inactive)	-0.454 (inactive)
CADNTTTSSEAGNASASA [HC1342]	-1.15 (inactive)	0.112 (inactive)	-0.634 (inactive)
CAEVPCHRHSAGNASASA [HC2395]	0.115 (inactive)	0.712 (inactive)	1.03
CAECHSTDATAGNASASA [HC819]	-0.594 (inactive)	-1.11 (inactive)	0.253 (inactive)
CALFAGVDAEAGNASASA [HC349]	-0.796 (inactive)	-0.738 (inactive)	-0.0117 (inactive)
CAIKDRNKRDAGNASASA [FS-251]	11.9 (active)	10.9 (active)	8.42 (active)
CAASAVLKRDAGNASASA [FS-751]	0.168 (inactive)	-1.94 (inactive)	1.16
CALGDREKRDAGNASASA [FS-548]	4.49 (active)	4.22 (active)	4.54 (active)
CAFSAREKRDAGNASASA [FS-587]	10.7 (active)	11.3 (active)	9.1 (active)
CAASGREGRDAGNASASA [FS-402]	-0.371 (inactive)	-0.657 (inactive)	-0.187 (inactive)
